Assay [1] is described as follows: qHTS assay to identify small molecule antagonists of the glucocorticoid receptor (GR) signaling pathway - cell viability counter screen (AID 720693; also: nearly all actives have a fitted effect of over 55% in size; also: potency is read from the fitted curve at half-maximal effect). (In general: In qHTS, concentration-response curves come from the screen itself.)
A short description of assay [2]: qHTS assay for identifying genotoxic compounds that show differential cytotoxicity against isogenic chicken DT40 cell lines with known DNA damage response pathways - wild type cell line (AID 743012). Also: nearly all actives have a fitted effect of over 60% in size. Also: potency is read from the fitted curve at half-maximal effect. In outline:
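Parental DNA repair-proficient DT40 cells, 300 per well, were pre-incubated ~0.5 h at 37 C/5% CO2, pin-dosed with compounds in DMSO, then incubated 40 h. Viability was read as CellTiter-Glo luminescence after 30 min at room temperature.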

A short description of assay [3]: qHTS assay for identifying genotoxic compounds that show differential cytotoxicity against isogenic chicken DT40 cell lines with known DNA damage response pathways - Rev3 mutant cell line (AID 743014). Also: nearly all actives have a fitted effect of over 55% in size. Also: potency is read from the fitted curve at half-maximal effect.
The nature of assay [4]: qHTS assay for identifying genotoxic compounds that show differential cytotoxicity against isogenic chicken DT40 cell lines with known DNA damage response pathways - Rad54/Ku70 mutant cell line (AID 743015). Also: nearly all actives have a fitted effect of over 60% in size. Also: potency is read from the fitted curve at half-maximal effect.
Assay [5] in a line: qHTS assay to identify small molecule antagonists of the androgen receptor (AR) signaling pathway - cell viability counter screen (AID 743033; also: nearly all actives have a fitted effect of over 45% in size; also: potency is read from the fitted curve at half-maximal effect).
Assay [6] can be described thus: qHTS assay to identify small molecule antagonists of the androgen receptor (AR) signaling pathway using the MDA cell line - cell viability counter screen (AID 743041; also: nearly all actives have a fitted effect of over 45% in size; also: potency is read from the fitted curve at half-maximal effect). The essentials:
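Same-well cytotoxicity was assessed by CellTiter-Fluor in MDA-kb2 AR-luc cells after 16 h of compound treatment under R1881 agonism.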

Assay [7] can be described thus: qHTS assay to identify small molecule antagonists of the thyroid receptor (TR) signaling pathway - cell viability counter screen (AID 743064). Also: nearly all actives have a fitted effect of over 50% in size. Also: potency is read from the fitted curve at half-maximal effect. In outline:
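Viability of T3-stimulated (1 nM final) GH3.TRE-Luc cells is measured by CellTiter-Fluor fluorescence after 23.5 h compound exposure at 37 °C plus 30 min reagent incubation.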

Assay [8] in a line: qHTS assay to identify small molecule antagonists of the thyroid receptor (TR) signaling pathway (AID 743065). Also: nearly all actives have a fitted effect of over 55% in size. Also: potency is read from the fitted curve at half-maximal effect. In outline: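 GH3.TRE-Luc rat pituitary cells (two TREs driving luciferase) were dosed with compound, then stimulated with 1 nM T3 (final) for 23.5 h at 37 C. ONE-Glo luminescence was the read-out, with CellTiter-Fluor fluorescence as the cytotoxicity counter-screen.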

Assay [9] has as its system thyroid hormone receptor (rat, GH3 cells). As to the kind of experiment: qHTS assay to identify small molecule agonists of the thyroid receptor (TR) signaling pathway (AID 743066; calls by dose curve).
The target in assay [10] is Estrogen receptor (Homo sapiens) (UniProt P03372). As to the kind of experiment: qHTS assay to identify small molecule antagonists of the estrogen receptor alpha (ER-alpha) signaling pathway (AID 743069; active = well fitted curve in the direction sought with a large enough effect in the signal ratio in the repeat runs, not every such curve was filed as active; inconclusive = weak or mixed curves, or effect the other way; inactive = no such curve, though single readings can be large or run the other way; the % refers to the signal ratio; also: potency is read from the fitted curve at half-maximal effect). In outline:
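Reporter cells (ER-alpha-bla, HEK293 background) are conditioned overnight in stripped-serum medium (2% charcoal-stripped FBS). Compound and 17beta-estradiol exposure runs 18 hr at 37C, 5% CO2.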

For assay [11] the target is unchanged. As to the kind of experiment: qHTS assay to identify small molecule agonists of the estrogen receptor alpha (ER-alpha) signaling pathway (AID 743075; calls by dose curve; also: potency is read from the fitted curve at half-maximal effect).
The target is the same in assay [12]. As to the kind of experiment: qHTS assay to identify small molecule agonists of the estrogen receptor alpha (ER-alpha) signaling pathway using the BG1 cell line (AID 743079). Also: nearly all actives have a fitted effect of over 20% in size. Also: potency is read from the fitted curve at half-maximal effect.
Assay [13] can be described thus: qHTS assay to identify small molecule antagonists of the estrogen receptor alpha (ER-alpha) signaling pathway using the BG1 cell line (AID 743080; calls by dose curve;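 also: BG1 cells stimulated with 17beta-estradiol alongside compound; nearly all actives have a fitted effect of over 25% in size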; also: potency is read from the fitted curve at half-maximal effect). The essentials:
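Seeding, 24 h rest, compound transfer from DMSO, 17beta-estradiol addition, 21.5 h incubation, CellTiter-Fluor (30 min, 37 C), then ONE-Glo (30 min, room temperature): this sequence was run on BG1-Luc-4E2 reporter cells.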

Assay [14] can be described thus: qHTS assay to identify small molecule antagonists of the estrogen receptor alpha (ER-alpha) signaling pathway using the BG1 cell line - cell viability counter screen (AID 743081).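 Also: compound given together with 17beta-estradiol as the ER stimulus; nearly all actives have a fitted effect of over 45% in size.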 Also: potency is read from the fitted curve at half-maximal effect.
The next assay concerns the target Aromatase (Homo sapiens) (UniProt P11511). As to the kind of experiment: qHTS assay to identify aromatase inhibitors (AID 743083). Also: nearly all actives have a fitted effect of over 55% in size. Also: potency is read from the fitted curve at half-maximal effect.
A short description of assay [15]: qHTS assay to identify small molecule antagonists of the estrogen receptor alpha (ER-alpha) signaling pathway - cell viability counter screen (AID 743074; calls by dose curve;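 also: HEK293 cells carrying ER-alpha-UAS-bla reporter stimulated with 17beta-estradiol; nearly all actives have a fitted effect of over 45% in size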; also: potency is read from the fitted curve at half-maximal effect).
For assay [16], the target named is Androgen receptor (Homo sapiens) (UniProt P10275). As to the kind of experiment: qHTS assay to identify small molecule antagonists of the androgen receptor (AR) signaling pathway (AID 743035; active = well fitted inhibition curve with a large enough effect in the signal ratio in the repeat runs, not every such curve was filed as active; inconclusive = weak or mixed curves, or effect the other way; inactive = no such curve, though single readings can be large or run the other way; the % refers to the signal ratio; also: potency is read from the fitted curve at half-maximal effect). The essentials:
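HEK293 cells stably carrying a UAS-driven beta-lactamase reporter (AR-UAS-bla GripTite) were plated for 4 h at 37C, then given compound and the agonist R1881 and incubated 16 h. Reporter activity was read by LiveBLAzer B/G FRET fluorescence after 2 h at room temperature.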

Assay [17] has the same target. As to the kind of experiment: qHTS assay to identify small molecule antagonists of the androgen receptor (AR) signaling pathway using the MDA cell line (AID 743042; also: nearly all actives have a fitted effect of over 55% in size; also: potency is read from the fitted curve at half-maximal effect). The essentials: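 MDA-kb2 breast carcinoma cells carrying MMTV-luciferase (AR/GR responsive) were co-treated with compounds and the agonist R1881 for 16 h at 37C. Inhibition read as ONE-Glo luminescence; CellTiter-Fluor fluorescence measured in parallel for cytotoxicity.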

Assay [18] shares this target. As to the kind of experiment: qHTS assay to identify small molecule agonists of the androgen receptor (AR) signaling pathway (AID 743036; active = well fitted activation curve with a large enough effect in the signal ratio in the repeat runs, with a control signal flat, not every such curve was filed as active; inconclusive = weak or mixed curves, or effect the other way; inactive = no such curve, though single readings can be large or run the other way; the % refers to the signal ratio). The essentials:
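Screening used 2,000 AR-bla HEK293 cells per well, treated 16 h at 37C with test compounds in DMSO alongside positive and DMSO-only controls; beta-lactamase activity was then read by LiveBLAzer B/G FRET fluorescence after 2 h at room temperature.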

Experimental findings from PubChem BioAssay (Tox21) are described below.

Several values for one entry are separate records, joined by “and”; a condition that tells them apart may be missing. Equal entries are not always repeated. More than one record can exist for a structure, and the calls need not agree. Activity calls are given as the source filed them. Unless noted, calls follow the shape of the dose curve; as a rule, active = well fitted curve in the direction sought with a large enough effect in the repeat runs; inconclusive = weak or mixed curves; inactive = no such curve, though single readings can be large; an effect the other way counts as inactive or inconclusive.
% is scaled to controls: 0 for no effect and ±100 for the full control effect.

Sequence of Androgen receptor (Homo sapiens) (P10275 whole entry, looked up): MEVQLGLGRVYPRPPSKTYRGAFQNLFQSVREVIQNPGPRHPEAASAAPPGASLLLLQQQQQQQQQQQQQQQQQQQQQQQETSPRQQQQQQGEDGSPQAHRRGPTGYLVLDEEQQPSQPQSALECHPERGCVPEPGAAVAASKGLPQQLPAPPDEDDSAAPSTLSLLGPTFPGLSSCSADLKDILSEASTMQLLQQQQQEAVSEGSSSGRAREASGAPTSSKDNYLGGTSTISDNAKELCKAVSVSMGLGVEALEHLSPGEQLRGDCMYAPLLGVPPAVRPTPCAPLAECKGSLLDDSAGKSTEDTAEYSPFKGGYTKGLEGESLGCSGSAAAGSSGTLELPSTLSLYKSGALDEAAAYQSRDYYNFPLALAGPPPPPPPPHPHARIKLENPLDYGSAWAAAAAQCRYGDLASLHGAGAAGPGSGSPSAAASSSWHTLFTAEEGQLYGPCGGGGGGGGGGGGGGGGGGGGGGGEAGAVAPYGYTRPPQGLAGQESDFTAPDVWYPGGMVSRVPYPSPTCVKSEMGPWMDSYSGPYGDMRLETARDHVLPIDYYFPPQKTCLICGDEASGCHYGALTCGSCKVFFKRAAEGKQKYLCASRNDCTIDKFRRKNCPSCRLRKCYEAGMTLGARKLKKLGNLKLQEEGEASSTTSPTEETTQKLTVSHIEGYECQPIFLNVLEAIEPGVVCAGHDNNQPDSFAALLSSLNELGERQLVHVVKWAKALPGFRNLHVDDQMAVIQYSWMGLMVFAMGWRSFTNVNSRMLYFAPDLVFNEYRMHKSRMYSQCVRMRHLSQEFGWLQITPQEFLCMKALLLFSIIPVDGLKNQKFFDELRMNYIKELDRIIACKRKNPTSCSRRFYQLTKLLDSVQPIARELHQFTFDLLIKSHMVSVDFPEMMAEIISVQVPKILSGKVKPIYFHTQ
Sequence of Aromatase (Homo sapiens) (P11511 whole entry, looked up): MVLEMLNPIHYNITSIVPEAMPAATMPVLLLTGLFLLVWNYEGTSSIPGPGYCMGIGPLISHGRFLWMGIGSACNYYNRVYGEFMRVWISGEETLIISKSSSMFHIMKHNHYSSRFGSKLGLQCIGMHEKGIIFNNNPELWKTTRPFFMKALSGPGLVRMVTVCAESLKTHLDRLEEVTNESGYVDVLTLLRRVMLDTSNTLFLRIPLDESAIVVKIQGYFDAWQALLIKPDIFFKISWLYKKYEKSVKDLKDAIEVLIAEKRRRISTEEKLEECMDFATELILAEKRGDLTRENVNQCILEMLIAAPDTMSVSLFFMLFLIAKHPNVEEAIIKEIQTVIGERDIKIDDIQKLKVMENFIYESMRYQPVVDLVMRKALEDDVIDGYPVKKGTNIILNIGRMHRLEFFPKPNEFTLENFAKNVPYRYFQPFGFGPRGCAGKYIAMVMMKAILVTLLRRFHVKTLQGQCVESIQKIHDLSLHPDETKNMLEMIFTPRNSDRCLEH
Sequence of Estrogen receptor (Homo sapiens) (P03372 whole entry, looked up): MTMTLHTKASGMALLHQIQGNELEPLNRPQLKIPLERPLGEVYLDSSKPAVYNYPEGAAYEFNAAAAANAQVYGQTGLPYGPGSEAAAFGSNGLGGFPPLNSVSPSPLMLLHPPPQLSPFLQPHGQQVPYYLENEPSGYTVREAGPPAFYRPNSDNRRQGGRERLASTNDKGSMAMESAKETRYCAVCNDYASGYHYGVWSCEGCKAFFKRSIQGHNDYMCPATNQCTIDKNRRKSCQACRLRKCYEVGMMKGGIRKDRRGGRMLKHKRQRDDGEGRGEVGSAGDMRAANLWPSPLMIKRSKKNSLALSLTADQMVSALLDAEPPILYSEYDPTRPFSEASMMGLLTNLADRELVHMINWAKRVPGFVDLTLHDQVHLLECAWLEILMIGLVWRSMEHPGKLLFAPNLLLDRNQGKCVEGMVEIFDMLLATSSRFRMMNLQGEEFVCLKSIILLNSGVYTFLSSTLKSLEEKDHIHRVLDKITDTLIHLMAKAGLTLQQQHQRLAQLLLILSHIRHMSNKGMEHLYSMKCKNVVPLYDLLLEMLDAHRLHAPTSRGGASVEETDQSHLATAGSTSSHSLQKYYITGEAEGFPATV

As for `ClC1=C(Cl)C2(Cl)C3C(Cl)C=CC3C1(Cl)C2(Cl)Cl` (stereo not drawn), the Potency result in [1], in assay [5], in assay [6], in assay [10], in assay [11] and in assay [12] was “inactive” in each case. The Potency entry in assay [13] and in [14] was “inactive” throughout. For the same molecule, the Potency result in [2] was “inactive and 48.6 µM (active)”; in assay [3], 30.6 µM (active); in assay [4] it was 68.6 µM (active); in assay [7] it was 30.8 µM (active) and 54.5 µM (active); in [8], 43.5 µM (active) and 54.5 µM (active); with Aromatase (Homo sapiens), 68.6 µM (active). Further, the result in assay [9] was inactive.
On to `ClC(Cl)=C(Cl)Cl`, for which the Potency entry in assay [1], in assay [2], in assay [3], in assay [4], in assay [5] and in assay [6] was “inactive” in each case. Moreover, the Potency result (in assay [7]; in assay [8]; in [15]; in [14]; with Aromatase (Homo sapiens)) was “inactive” in each case. The molecule was called inactive in [9].
Take `CCCCCCCCCCCCCCCCCCn1cc[n+](C)c1`: the Potency in assay [1] was 24.4 µM (active); in [2], 1.21 µM (active); in assay [3], 0.963 µM (active); in assay [4] it was 2.16 µM (active); in assay [5] it was 13.7 µM (active); in [16], 3.87 µM (active). The Potency in assay [17] is 7.65 µM (active); in assay [7] it was 12.1 µM (active); in [8], 5.42 µM (active); in [10], 9.72 µM [inconclusive] (active); in assay [15] it was 38.7 µM (active); in assay [14], 30.5 µM (active). In addition, the Potency in the assay with Aromatase (Homo sapiens) was 3.83 µM (active). Moreover, the Potency entry in assay [11] is “inactive”.
Regarding `CC1(c2ccc(Oc3ccccc3)cc2)OC(=O)N(Nc2ccccc2)C1=O` (stereo not drawn), the Potency in [1] was 22 µM (active); in assay [2], 1.09 µM (active); in assay [3], 0.869 µM (active); in [4], 0.774 µM (active); in assay [5], 24.7 µM (active); in assay [6], 27.5 µM (active). The Potency in [8] was 1.94 µM (active); in [10], 17.5 µM [inconclusive] (active); in [13] it was 21.8 µM (active); with Aromatase (Homo sapiens), 61.5 µM (active). Also, the Potency entry in assay [15] is “inactive”.
For `O=[N+]([O-])c1ccc2ccc3cccc4ccc1c2c34`, the Potency entry in assay [1], in assay [2], in assay [3], in [4], in assay [5] and in assay [6] was “inactive” each time. Further, the Potency entry (in [17]; in assay [7]; in assay [15]; in [12]; with Aromatase (Homo sapiens)) was “inactive” throughout. For the same molecule, in assay [9], the molecule was called inactive. In addition, in assay [11], the Potency is 2.75 µM [fluorescent] (active).
Consider `O=c1[nH]c2ccccc2n1C1CCN(CCCC(c2ccc(F)cc2)c2ccc(F)cc2)CC1`, for which the Potency in assay [1] was 5.49 µM (active); in [2], 5.31 µM (active) and 6.11 µM (active); in assay [3], 10.6 µM (active) and 21.7 µM (active); in assay [4], 8.41 µM (active) and 9.69 µM (active); in assay [5], “inactive and 17.4 µM (active)”; in [15], 26.8 µM (active) and 54.9 µM (active). Further, the Potency in [14] was 54.5 µM (active); in the assay with Aromatase (Homo sapiens) it was “inactive and 30.6 µM (active)”. Also, the Potency entry in assay [6] and in [11] was “inactive” in each case.
For `Oc1ccc(C(=C(Cl)Cl)c2ccc(O)cc2)cc1`, the Potency entry in [1], in [2], in [3], in assay [4], in [5] and in assay [6] was “inactive” each time. Further, the Potency entry (in [7]; in [13]; in [14]; with Aromatase (Homo sapiens)) was “inactive” each time. The molecule was called inactive in assay [9]. For the same molecule, the Potency in [10] was 48.9 µM [inconclusive] (active); in [12], 0.243 µM (active).
Turning to `ClCc1ccc(Cl)cc1Cl`, the Potency result in assay [1], in assay [2], in assay [3], in [4], in [5] and in [6] was “inactive” each time. Moreover, the Potency entry in [7], in assay [8], in [10], in assay [15], in assay [11] and in assay [12] was “inactive” in each case. Further, the Potency result (in [13]; in [14]; with Aromatase (Homo sapiens)) was “inactive” in each case. Also, the call in assay [9] was inactive.
Take `Clc1ccc(C(c2ccc(Cl)cc2)C(Cl)(Cl)Cl)cc1`: the Potency result (in assay [1]; in [5]; in [6]; in assay [15]; in [14]; with Aromatase (Homo sapiens)) was “inactive” each time. For the same molecule, the Potency was 18.8 µM (active) and 24.3 µM (active) in assay [2]; 10.6 µM (active) and 7.75 µM (active) and 6.86 µM (active) in assay [3]; 23.7 µM (active) and 19.3 µM (active) in [4]; 18.8 µM (active) and 30.9 µM (active) and 30.6 µM (active) in [7]; 18.8 µM (active) and 30.9 µM (active) and 24.3 µM (active) in assay [8]. The call in assay [9] was inactive.
Regarding `COc1cccc(C(=O)CCN[C@@H](C)[C@H](O)c2ccccc2)c1`, the Potency result (in assay [1]; in assay [5]; in [16]; in [18]; in assay [15]; with Aromatase (Homo sapiens)) was “inactive” throughout. The Potency in [2] was 6.68 µM (active); in [3], 16.8 µM (active); in assay [4], 13.3 µM (active); in assay [7], 13.3 µM (active); in assay [8], 10.6 µM (active).
As for `CCCCCCCCCCCCCCCC[n+]1ccccc1`, the Potency in [1] is 25.7 µM (active) and 30.9 µM (active) and 34.2 µM (active); in [2], 427 nM (active) [middle of 4 runs]; in assay [3], 380 nM (active) [middle of 4 runs]; in assay [4] it was 386 nM (active) [middle of 4 runs]; in assay [5], 19.2 µM (active) [middle of 4 runs]; in [6], 27.3 µM (active) [middle of 4 runs]. The Potency in assay [7] is 16.8 µM (active) [middle of 4 runs]; in assay [15], 22.9 µM (active) and 24.5 µM (active) and 43 µM (active); in assay [13] it was 21.1 µM (active) and 18 µM (active) and 15.4 µM (active); in the assay with Aromatase (Homo sapiens), 7.7 µM (active) [middle of 4 runs]. For the same molecule, the Potency entry in [11] is “inactive”.
Take `CCCCCCCCCCCCCN1CC(C)OC(C)C1` (stereo not drawn): the Potency entry in assay [1], in [5], in assay [6], in assay [7], in [8] and in assay [10] was “inactive” each time. Further, the Potency entry (in assay [15]; in [11]; in assay [12]; in assay [13]; in assay [14]; with Aromatase (Homo sapiens)) was “inactive” in each case. Further, the Potency in [2] is 54.5 µM (active); in assay [3], 27.3 µM (active); in assay [4], 30.6 µM (active). Besides, the result in [9] was inactive.
Take `CN(C)CCc1c[nH]c2ccc(O)cc12`: the Potency result in [1], in assay [2], in [3], in assay [4], in [5] and in [16] was “inactive” each time. The Potency result in assay [18], in assay [6], in [17], in assay [7], in assay [8] and in [14] was “inactive” throughout. Further, the Potency result in the assay with Aromatase (Homo sapiens) was “inactive”. Further, the molecule was called inactive in assay [9].
